Reference: the supplement of paper PMC6555819

Assays:
Assay in all cases: PBM binding z-score (relative to random genomic background probes); higher = stronger binding; sequences stand for … in GC…GCGATTGACAGCGTAGAATGAAGG
[1] = test system: PPARg:RXRa DBDmut IVT, anti-RXR (DBD mutation: RXRa K156A/R161A, NR concentration 270 nM, RXRa partner concentration 90 nM)
How it was run: (§1)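 Binding z-scores were set against random background probes. The data came from custom Agilent 4×180K protein-binding microarrays carrying double-stranded probes with 34-nt variable regions, incubated 1 h with ligand-free nuclear receptor dimers. Partner-specific antibodies detected binding, and scanned fluorescence was regression-normalized.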

[2] = test system: PPARg:RXRa IVT, anti-PPARg (NR concentration 270 nM, RXRa partner concentration 90 nM)
How it was run: as §1

[3] = test system: PPARg DBDmut:RXRa IVT, anti-PPARg (DBD mutation: PPARg1 K132A/R137A, NR concentration 270 nM, RXRa partner concentration 90 nM)
How it was run: as §1

[4] = test system: PPARg DBDmut IVT, anti-PPARg (DBD mutation: PPARg1 K132A/R137A, NR concentration 270 nM)
How it was run: as §1

[5] = test system: PPARg homodimer (NR concentration 180 nM)
How it was run: as §1

[6] = test system: PXR:RXRa (NR concentration 270 nM, RXRa partner concentration 90 nM)
How it was run: as §1

[7] = test system: PXR homodimer (NR concentration 270 nM)
How it was run: as §1

[8] = test system: RARa:RXR (NR concentration 270 nM, RXRa partner concentration 90 nM)
How it was run: as §1

[9] = test system: RARa homodimer (NR concentration 270 nM)
How it was run: as §1

[10] = test system: RARb:RXRa (NR concentration 270 nM, RXRa partner concentration 90 nM)
How it was run: as §1

[11] = test system: RARb homodimer (NR concentration 270 nM)
How it was run: as §1

[12] = test system: RARg:RXRa (NR concentration 270 nM, RXRa partner concentration 90 nM)
How it was run: as §1

[13] = test system: RARg homodimer (NR concentration 270 nM)
How it was run: as §1

[14] = test system: RXRa DBDmut IVT, anti-RXR (DBD mutation: RXRa K156A/R161A, NR concentration 90 nM)
How it was run: as §1

[15] = test system: RXRa homodimer (NR concentration 180 nM)
How it was run: as §1

[16] = test system: THRa:RXRa (NR concentration 90 nM, RXRa partner concentration 90 nM)
How it was run: as §1

[17] = test system: THRa homodimer (NR concentration 90 nM)
How it was run: as §1

[18] = test system: VDR:RXRa (NR concentration 270 nM, RXRa partner concentration 90 nM)
How it was run: as §1

[19] = test system: VDR homodimer (NR concentration 270 nM)
How it was run: as §1

Row | Sequence | PBM binding z-score [1] | PBM binding z-score [2] | PBM binding z-score [3] | PBM binding z-score [4] | PBM binding z-score [5] | PBM binding z-score [6] | PBM binding z-score [7] | PBM binding z-score [8] | PBM binding z-score [9] | PBM binding z-score [10] | PBM binding z-score [11] | PBM binding z-score [12] | PBM binding z-score [13] | PBM binding z-score [14] | PBM binding z-score [15] | PBM binding z-score [16] | PBM binding z-score [17] | PBM binding z-score [18] | PBM binding z-score [19]
1 | CGAACGATGGCATGAGTTGATAGCAAATGCCGAT | -0.534 | -0.676 | -0.379 | -0.0268 | 0.126 | -0.184 | -0.0321 | -0.0116 | -0.0736 | -0.391 | -0.482 | -0.189 | -0.00968 | 0.0712 | 0.135 | -0.2 | -0.806 | -0.111 | 0.233
2 | CCGACTGGGCCAAAAAGGTCATTGATGCCGATAA | 1.65 | 2.62 | -1.21 | -1.08 | 2.17 | 4.5 | 1.95 | 4.92 | 0.897 | 3.9 | 4.22 | 4.39 | 3.5 | 0.66 | 4.52 | 3.14 | 0.199 | 4.64 | 2.14
3 | CCTGCTAGGTCAATGGTCGGCTAAAGCAGCTCGC | 4.15 | 4 | -0.289 | -0.553 | 1.3 | 0.918 | -0.868 | 1.47 | 0.0604 | 3.73 | 2.9 | 3.87 | 4.16 | 1.74 | 1.88 | 2.42 | 0.749 | 1.07 | 0.149
4 | TCTCGGAGGACACGAAAGGTCAGAGCGCGACATC | 1.45 | 1.17 | -0.212 | -0.0951 | 3.06 | 4.27 | 0.685 | 4.73 | 1.1 | 4.27 | 4.91 | 5.18 | 5.35 | 1.09 | 4.3 | 3.82 | 1.12 | 3.45 | 1.22
5 | CCGACTGGGGCTAAGGTTACCATACTCAGTACGA | 0.598 | 2.11 | -0.549 | -0.925 | 0.343 | 0.473 | -0.328 | 1.12 | -0.0476 | 1.12 | 1.12 | 0.783 | 0.678 | 0.382 | 0.902 | 2.39 | 1.68 | 0.0865 | 0.443
6 | GCTTGTAGAGCAAGGTTAAGAAAGACTAAGCTAA | 2.64 | 1.72 | -0.693 | -0.41 | -0.216 | 0.206 | -0.546 | 0.613 | -0.213 | 0.514 | -0.118 | 0.204 | 0.162 | -0.22 | 0.282 | 0.745 | -1.02 | -0.112 | -0.25
7 | TCTGCTAGGTGAACGATGGTCAGCTAATCTGCTA | 3.12 | 2.97 | -0.708 | -0.769 | -0.746 | -0.428 | -0.962 | -0.153 | -1.26 | 0.881 | 0.159 | 0.144 | 0.337 | -0.282 | 0.0585 | 0.529 | -0.885 | -0.621 | -0.782
8 | TGTCAAAGTTCAAAGGTAGCGTAAGTATCCACAC | 0.0975 | 4.06 | 0.876 | 0.963 | -0.119 | 5.11 | 3.16 | 4.97 | 0.73 | 5.09 | 3.86 | 5.84 | 5.8 | 4.41 | 6.07 | 2.76 | -0.0719 | 4.76 | 3.39
9 | GCCCGGAGGACAAGGTCAGAGCTTTGTCCGTAGA | -0.658 | 0.093 | -1.17 | -2.1 | 0.821 | 1.56 | -0.306 | 2.17 | -1.21 | 3.16 | 3.19 | 2.99 | 3.62 | 0.344 | 2.04 | 2.92 | 1.67 | 1.11 | 0.864
10 | CAAACTAGGTCAAAGGCCAAAGTCGAGCCAACCA | 7.91 | 8.52 | 1.47 | 0.202 | 1.73 | 2.9 | 0.159 | 4.68 | 0.255 | 4.31 | 3.34 | 5.06 | 4.83 | 1.8 | 4.98 | 3.05 | 0.429 | 2.6 | 0.659
11 | CCGACTGGGGCAGAATGGTTACCATACCATCCGG | 1.42 | 0.943 | -0.354 | -1.29 | 0.0556 | -1.05 | -0.973 | -0.83 | -0.164 | 0.0446 | -0.435 | 0.00778 | 0.0342 | -0.908 | -0.122 | -0.891 | -0.862 | -0.638 | -0.629
12 | CCGAGTAGGTTATGGGGCATTAAGGCAACGGTGA | 3.03 | 3.54 | -0.853 | -0.637 | 1.15 | -0.0362 | -0.296 | 0.648 | 0.0185 | 0.818 | 1.08 | 0.561 | 0.543 | -0.314 | 0.65 | 0.981 | 0.598 | 0.259 | 0.0646
13 | TCTATTAGTCGATTAGGGCAACCGAAACAGCGGA | 2.06 | 1.15 | 1.13 | 0.942 | 0.0705 | 0.419 | -0.106 | 0.574 | 0.642 | 0.697 | 0.367 | 0.53 | 0.468 | 0.914 | 0.681 | 0.811 | 0.361 | 0.568 | 0.0266
14 | TCACCAAGGTGAAAGGTCGTTGATGCACGCCTTG | 3.13 | 4.81 | 0.292 | 0.0423 | 0.508 | 3.77 | -0.165 | 4.87 | -0.322 | 3.17 | 2.63 | 4.15 | 2 | 1.09 | 5.41 | 3.33 | 0.739 | 3.17 | 0.922
15 | ACTAGGAGGCCAAGTTTGGGTCACTCAAACAAAG | 1.22 | 1.95 | -0.886 | -1.06 | 1.15 | 1.22 | 0.347 | 1.83 | 0.176 | 2.43 | 2.66 | 3.46 | 2.56 | 0.0297 | 1.08 | 2.74 | 1 | 1.08 | 0.935
